# Reference: article PMC5540273 (PLoS ONE, 2017)
# Tests used:
# Settings in all cases: concentration: 1 μM, replicates: in singlicate; n = 1
# [1] = test system: MYO3A
# [2] = test system: MYO3B
# [3] = test system: T1, NDR1
# T1 construct: gene STK38
# [4] = test system: NDR2
# [5] = test system: NEK10
# [6] = test system: NEK11
# [7] = test system: NEK1
# [8] = test system: NEK2
# [9] = test system: NEK3
# [10] = test system: NEK4
# [11] = test system: NEK5
# [12] = test system: NEK6
# [13] = test system: NEK7
# [14] = test system: NEK9
# [15] = test system: T2, NIK
# T2 construct: gene MAP3K14
# [16] = test system: T3, NIM1
# T3 construct: gene MGC42105
# [17] = test system: NLK
# [18] = test system: T4, OSR1
# T4 construct: gene OXSR1
# [19] = test system: PAK1
# [20] = test system: PAK2
# 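Further: KINOMEscan kinase panel screen.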
Compound,%Inh [1] [%],%Inh [2] [%],%Inh [3] [%],%Inh [4] [%],%Inh [5] [%],%Inh [6] [%],%Inh [7] [%],%Inh [8] [%],%Inh [9] [%],%Inh [10] [%],%Inh [11] [%],%Inh [12] [%],%Inh [13] [%],%Inh [14] [%],%Inh [15] [%],%Inh [16] [%],%Inh [17] [%],%Inh [18] [%],%Inh [19] [%],%Inh [20] [%]
CNc1cc(-c2ccc3c(N)n[nH]c3c2)nc(N)n1 [GSK2224810],41,0,16,19,0,0,0,0,2,0,14,0,0,0,26,20,27,0,0,0
COc1ccc(Nc2nccc(N3CCC(NC(=O)C(C)c4ccc(Cl)cc4)C3)n2)cc1 (stereo not shown) [GSK1379735],0,7,0,0,7,0,0,13,0,10,32,0,6,2,12,13,14,0,16,38
c1ccc(-c2ccnc3[nH]ccc23)cc1 [SB-693578],36,0,1,12,30,0,0,74,19,0,8,0,0,0,43,26,23,30,0,0
CS(=O)(=O)CCNCc1nc(-c2ccc3ncnc(Nc4ccc5c(cnn5Cc5ccccc5)c4)c3c2)cs1.Cl.Cl [GW569716],34,0,8,0,16,29,0,0,2,3,0,0,0,0,26,41,16,0,0,1
Cc1ccc(NC(=O)c2ccc(Cl)cc2)cc1-c1ccc(C(=O)Nc2ccncc2)cc1 [GSK1398467],16,0,0,0,0,0,0,5,15,0,0,0,0,0,3,5,38,0,0,0
COC(=O)c1cccc(NC(=O)NC2CCN(c3ccnc(Nc4ccc(OC)cc4)n3)C2)c1 (stereo not shown) [GSK1379746],1,0,0,0,24,8,0,0,14,0,23,0,0,0,8,53,35,0,0,0
CCCCc1nn2ncccc2c1-c1ccnc(NC2CC2)n1 [GW684374],23,0,8,10,0,0,3,0,0,0,4,0,0,4,0,1,68,0,6,0
Fc1ccc(-c2nn3cccc(F)c3c2-c2ccncc2)cc1 [GW475620],0,7,0,0,1,0,0,0,0,0,0,2,1,0,37,21,61,2,0,3
COc1ccc(CSc2nnc(-c3ccc4ncsc4c3)o2)cc1C(F)(F)F,15,6,0,10,8,0,10,0,29,0,0,0,0,0,0,0,0,0,16,16
CNC(=O)c1ccc(C)c(-n2c(C)cc(OCc3ccc(F)cc3F)c(Br)c2=O)c1,0,0,0,0,0,0,0,0,12,0,0,0,2,0,0,0,0,0,2,0
Cc1cnc(N)c(/C=C/c2cncc(C(=O)NCCc3ccc(Cl)cc3Cl)c2)c1.Cl [GSK190937],6,0,21,21,13,0,5,10,0,0,9,0,0,0,10,18,7,0,4,10
O=C1NC(=O)C(c2ccc(Cl)cc2)=C1Nc1cccc(Cl)c1 [SB-317651],5,8,12,0,0,0,0,0,16,0,6,0,0,0,5,12,0,0,2,17
COc1ccc(CSc2nnc(-c3ccc4c(c3)CCO4)o2)cc1,0,0,0,0,0,0,10,0,26,0,0,0,0,0,0,0,0,0,18,9
Cc1nccc(-c2c(-c3ccc(F)cc3)ncn2CCCN2CCOCC2)n1.Cl [SB-282975],0,0,3,7,0,16,0,4,27,0,16,20,0,13,48,15,0,15,0,6
O=C(Nc1n[nH]c2nc(-c3cccs3)c(Br)cc12)C1CCCC1 [SB-743341],17,42,15,15,12,0,0,0,5,0,14,16,14,15,0,15,2,8,0,13
O=C1NC(=O)C(c2ccc(Cl)cc2)=C1Nc1ccc(O)cc1 [SB-340867],0,0,14,12,0,0,0,0,0,0,0,0,11,0,0,0,0,0,0,7
O=C(Nc1n[nH]c2nc(-c3cccs3)c(Br)cc12)C1CC1 [SB-735297],8,0,11,16,0,0,0,0,0,0,0,0,13,0,0,0,0,0,0,39
CNc1nc(-c2ccc3c(N)n[nH]c3c2)cc(N2C[C@@H](C(=O)NC3CCCCC3)OC[C@H]2C)n1 [GSK2375584],35,0,29,28,9,0,2,0,11,0,11,0,0,4,5,0,9,6,14,16
Cc1ccccc1Cn1ccn2c(=O)cc(N3CCOCC3)nc12 [GSK2269905],7,0,12,0,2,0,0,13,11,16,4,0,0,0,0,19,9,6,12,13
NS(=O)(=O)c1cccc(N/C=C2\C(=O)Nc3ccc(S(=O)(=O)Cc4c(Cl)cccc4Cl)cc32)c1 [GSK398099],14,0,0,0,0,0,10,21,10,0,26,0,0,13,2,0,20,9,0,0
